This is a sample that favours compounds with a hit; in the whole collection about 9.8% have one here.
HPGD block: HPGD (human) dehydrogenase inhibition. P15428. purified HPGD, NADH fluorescence kinetic, PGE2 substrate. Potency, µM, for inactives: top-dose activity change, negative = inhibition, hits mostly inhibitors. 150,000 compounds, 4.3% hits. AID 894; active means well fitted inhibition curve with a large enough effect, not every such curve was filed as active; inconclusive means small, poorly fitted or top-dose-only effect, or another doubt; inactive means no such curve, though single readings can be large or run the other way; further: potency means the concentration at half of the fitted maximal effect; on the % scale 0 is the no-effect control and ±100 the full control effect
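NADH formation kinetics: reaction with 30 uM PGE2 and 1 mM NAD+ (final), 20 nM enzyme, Tris-HCl pH 8 with Tween 20, after 15 min compound preincubation at room temperature. Fluorescence change, last versus first of five reads.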
CBFb RUNX1 block: CBF-beta/RUNX1 interaction disruption; Q01196+Q13951; AlphaScreen CBFb-His/RUNX1-biotin binding, biochemical; Potency, µM (highest dose often 59.8 µM), without a hit: at the top dose activity, negative = inhibition, actives largely listed as inhibitors; 230,000 tested, under 10 active; AID 1477; further: % of control where 0% means no effect
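Bead-based AlphaScreen assay; binding partners His-tagged CBF-beta and biotinylated RUNX1 at 30 nM each. Compound exposure 15 min after a 20-min protein preincubation; bead step 90 min; all steps at room temperature.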
HTT aggregate: inhibitors of mutant huntingtin aggregate formation in PC12 cells; AID 1688; 220,000 compounds, 1.1% hits; Potency, µM (highest dose often 46.1 µM), without a hit: at the top dose activity change, negative = inhibition, hits mostly inhibitors; PC12 HttQ103-GFP aggregates, Acumen cytometry, 40 h; further: potency means the concentration at half of the fitted maximal effect; on the % scale 0 is the no-effect control and ±100 the full control effect; nearly all actives have a fitted effect of over 60% in size
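PC12/HTTQ103-GFP, ecdysone-inducible; teb 100 nM; cpd qHTS titration; GFP aggregates read on laser cytometer, Ex 488/Em 500-530 nm.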
HTT ATP protect: cytoprotection in Huntington HTT-Q103 PC12 cell model | 230,000 compounds, 0.14% hits | Potency, µM (series often up to 56.4 µM), for the others: cytoprotection (ATP increase), hits mostly activators | PC12 HTT-Q103 induced, cytoprotection, ATP luminescence, 40 h | AID 1471; further: potency means the concentration at half of the fitted maximal effect; % of control where 0% means no effect; nearly all actives have a fitted effect of over 45% in size
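ATP quantification (ATPlite) reports survival of PC12 cells in which tebufenozide, 100 nM final, switches on Htt exon 1 with 103 glutamines linked to GFP; compounds are titrated.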
ALDH1A1 inh: blocks purified human ALDH1A1 activity | P00352 | Purified ALDH1A1, NADH fluorescence, propionaldehyde substrate | Potency, µM (titrated, usually from 75.3 µM), for inactives: at the highest dose activity, negative = inhibition, most hits filed as inhibitors | 220,000 compounds, 7.3% hits | AID 1030; active means well fitted inhibition curve with a large enough effect, not every such curve was filed as active; inconclusive means small, poorly fitted or top-dose-only effect, or another doubt; inactive means no such curve, though single readings can be large or run the other way;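 further: potency means the concentration at half of the fitted maximal effect; plate controls were no enzyme wells and a reference inhibitor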
Target sequence (P00352 whole entry, looked up): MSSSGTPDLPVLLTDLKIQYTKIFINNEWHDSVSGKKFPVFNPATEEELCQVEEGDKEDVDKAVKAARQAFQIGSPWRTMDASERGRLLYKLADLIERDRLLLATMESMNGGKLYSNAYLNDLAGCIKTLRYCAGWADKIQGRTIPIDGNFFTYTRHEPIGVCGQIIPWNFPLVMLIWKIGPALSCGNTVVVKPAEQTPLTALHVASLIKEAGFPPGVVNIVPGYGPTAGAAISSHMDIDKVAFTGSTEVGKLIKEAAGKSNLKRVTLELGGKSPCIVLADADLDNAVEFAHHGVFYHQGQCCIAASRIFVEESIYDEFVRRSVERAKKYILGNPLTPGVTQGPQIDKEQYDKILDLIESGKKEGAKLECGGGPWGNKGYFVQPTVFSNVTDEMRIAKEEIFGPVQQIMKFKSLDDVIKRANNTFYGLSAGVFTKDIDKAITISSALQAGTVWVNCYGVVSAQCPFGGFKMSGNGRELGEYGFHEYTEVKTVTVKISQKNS
JMJD2E inh: blocks human JMJD2E demethylase activity. JMJD2E catalytic domain, FDH-coupled NADH fluorescence (FDH is formaldehyde dehydrogenase). Potency, µM (series often up to 57.1 µM), without a hit: at the highest dose activity change, negative = inhibition, most hits filed as inhibitors. 230,000 compounds, 1.6% hits. AID 2147; active means well fitted inhibition curve with a large enough effect, not every such curve was filed as active; inconclusive means small, poorly fitted or top-dose-only effect, or another doubt; inactive means no such curve, though single readings can be large or run the other way;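 further: potency means the concentration at half of the fitted maximal effect; 0% = wells with enzyme and -100% = buffer wells without enzyme; nearly all actives have a fitted effect of over 50% in size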
* marks the source's active call; other numbers are inactive results; ? = inconclusive; . = not tested or not shown; [ ] = dose if it differs, or a comment. Unless noted, the call rests on the fitted dose curve; in most records, active means well fitted curve in the direction sought with a large enough effect; inconclusive means small, poorly fitted or top-dose-only effect, or another doubt; inactive means no such curve, though single readings can be large; an effect the other way counts as inactive or inconclusive.

SMILES	HPGD block	CBFb RUNX1 block	HTT aggregate	HTT ATP protect	ALDH1A1 inh	JMJD2E inh
COc1ccc(/C=C/C(=O)NCCSCc2ccco2)cc1	14µM*	-8%	2%	8%[0.074 µM]	?	-9%
CC(C)Nc1nc(-c2ccncc2)nc(-c2ccc(Cl)cc2)c1C#N	.	-2%	4%	-32%	1%	?
Cn1c(SCC(=O)N2CCCc3ccccc32)nnc1-c1cccs1	-3%	-1%	-5%	-9%	-10%	0%
O=C(O)c1[nH]c2ccc([N+](=O)[O-])cc2c1-c1ccccc1	.	2%	-13%[9.22 µM]	19%[10 µM]	.	5%
COc1ccc(/C=C/C(=O)OCC(=O)Nc2ccc(Cl)cn2)cc1	.	13%	3%	-29%	?	-17%
O=C(CC12CC3CC(CC(C3)C1)C2)NC(=S)NCc1ccco1	.	?	?	-27%	?	2%
Cc1ccc(-c2cc(-c3ccccc3C)[nH]n2)c(O)c1	10µM*	-6%	-2%	4%[1.9 µM]	1%	5%
COc1ccc(NC(=O)N(CCC(C)C)C(C)c2ccccn2)c(OC)c1 (centres undefined)	-17%	1%	2%	-14%	14µM*	9%
O=C1/C(=C\c2ccco2)SC(=S)N1c1ccc(O)cc1	-12%	?	-25%	.	?	?
O=c1c(CCc2ccccc2)nc2cnc(Oc3ccccc3)nc2n1C1CC1	.	.	.	-99%	11µM*	.
CC(C)Cn1c(=O)c(-[n+]2ccccc2)c([O-])c2ccccc21	.	?	-2%	26%	2.8µM*	?
COC(=O)c1cc(C(=O)NCCCN2CCOCC2)cc([N+](=O)[O-])c1	.	9%	15%	-5%	8%	-11%
CCOc1cc(-c2cc(-c3ccc(C)cc3)nc(N)c2C#N)ccc1O	-24%	3%	?	-52%	-11%	3%
O=c1[nH]c(=O)n([C@H]2C[C@H](O)[C@@H](CO)O2)cc1F	-14%	-2%	-15%	18%[1.9 µM]	-5%	-31%
N#CC(c1ccccc1)c1ccc(C(=O)c2ccc(F)cc2)cc1 (centres undefined)	?	22%	?	-57%	20µM*	-3%
C[C@@H]1O[C@@H](Oc2c(-c3cc(O)c(O)c(O)c3)oc3cc(O)cc(O)c3c2=O)[C@H](O)[C@H](O)[C@H]1O	-12%	?	13%	.	?	2.2µM*
COCCCNC(=O)CN(c1cccc(Cl)c1C)S(C)(=O)=O	-17%	-2%	-6%	-7%[10 µM]	-5%	-5%
COC(=O)C1CC(c2ccc(Cl)cc2)=NO1 (centres undefined)	.	4%	1%	-50%	3%	4%
CCn1c(SCC(=O)N2CCN(c3ccccc3)CC2)nnc1-c1ccncc1	20µM*	0%	-33%	-12%[10 µM]	25µM*	0%
Nc1ncc([N+](=O)[O-])cc1Br	.	0%	3%[9.22 µM]	8%[10 µM]	.	-5%
O=C(c1cc(=O)c2ccccc2o1)N1CCCc2ccccc21	-16%	6%	-2%	0%	?	6%
CC(N=C1NC(C)(C)Cc2ccccc21)C(=O)O (centres undefined)	.	4%	-8%[9.22 µM]	-11%[10 µM]	9%	1%
Oc1c(Br)cc(Br)cc1/C=N/NC(=S)N[C@H]1CC2C=CC1C2 (some centres undefined)	.	-19%	-25%[9.22 µM]	-50%[10 µM]	13µM*	8.9µM*
CCCCCC(=O)Nc1ccc(N2CCN(C(=O)c3ccccc3)CC2)cc1	-19%	1%	-29%	2%	-2%	0%
COc1ccc(N(Cc2ccccc2)C(=O)CSc2nnc(Cn3nnc4ccccc43)o2)cc1	-13%	-4%	?	-12%	?	0%
SMILES	HPGD block	CBFb RUNX1 block	HTT aggregate	HTT ATP protect	ALDH1A1 inh	JMJD2E inh
C=CCn1c(SCc2nc3ccccc3c(=O)[nH]2)nc2scc(C3CC3)c2c1=O	.	12%	-11%[9.22 µM]	-76%[10 µM]	?	4%
CCN(CC(=O)O)C(=O)c1cccnc1	-4%	.	.	-10%[10 µM]	7%[13.5 µM]	.
O=C(NCC1CCCO1)C1CCN(S(=O)(=O)c2ccccc2)CC1 (centres undefined)	.	-5%	-4%[9.22 µM]	16%[10 µM]	2%	-2%
CC(C)(C)OC(=O)N[C@@H](Cc1ccccc1)c1nnc(S(=O)(=O)Cc2cccc(F)c2)o1	4µM*	5%	?	7%[0.074 µM]	?	2%
COCCNC(=O)c1ccc(Cn2c(=S)[nH]c3cc4c(cc3c2=O)OCO4)cc1	13µM*	2%	25%	-22%	-1%	-3%
Cc1cccc(C)c1OCC(=O)N/N=C/C=C/c1ccco1	.	-13%	?	-14%	13µM*	-23%
Cc1cc(N2CCN(c3ccccc3)CC2)n2nnnc2n1	-7%	3%	5%	18%	-12%	3%
COC(=O)C1=C(C)NC(C)=C(C(=O)OC)C1c1ccco1	.	1%	14%[9.22 µM]	1%[10 µM]	.	-7%
Cc1ccc(/C=C/C(=O)Nc2ccc(Oc3ccccc3)cc2)o1	25µM*	-8%	-17%	-17%[10 µM]	24µM*	?
COC(=O)c1cc(Cl)c(NC(=O)/C=C/c2ccc(Cl)cc2Cl)cc1OC	?	-8%	-11%	-34%[10 µM]	?	5%
CC(C)c1ccc(C(=O)N2CCCN(C(=O)c3ccc(C(C)C)cc3)CC2)cc1	-5%	7%	19%	-3%[0.074 µM]	7.9µM*	8%
Cc1nc2cnc(Oc3cccc(Cl)c3)nc2n(CCC#N)c1=O	-15%	.	.	?	-10%	.
CCOC(=O)C1(C)/C(=N/Nc2ccc(Cl)cc2)C(=O)C(=O)N1c1ccccc1 (centres undefined)	?	-6%	-14%	-8%	?	-9%
N#CC1=C2SCCN2C(=O)C(C#N)C12CCCCC2 (centres undefined)	.	3%	6%	4%	0.56µM*	3%
Cc1ccc(C)c(C(=O)CSc2n[nH]c(-c3ccncc3)n2)c1	.	-4%	6%	-5%	5µM*	6%
CS(=O)(=O)c1ncc(CO)n1Cc1ccccc1	.	-5%	16%	-22%	4%	-8%
